Source: PubChem BioAssay (Tox21)
“And” between values parts separate entries of the source, which are not always exact repeats. Equal values may be shown once. Where a structure was tested more than once in an assay, its records may differ in their call. The source made the active and inactive calls. Entries that show only a call come without a potency. Unless noted, calls come from the whole dose curve; as a rule, active = well fitted curve in the direction sought with a large enough effect in the repeat runs; inconclusive = weak or mixed curves; inactive = no such curve, though single readings can be large; an effect the other way counts as inactive or inconclusive.

Assays:
[1] = qHTS assay to identify small molecule antagonists of the glucocorticoid receptor (GR) signaling pathway - cell viability counter screen (AID 720693); note: nearly all actives have a fitted effect of over 55% in size; note: potency is the fitted concentration of half-maximal effect
[2] = qHTS assay for identifying genotoxic compounds that show differential cytotoxicity against isogenic chicken DT40 cell lines with known DNA damage response pathways - wild type cell line (AID 743012); note: nearly all actives have a fitted effect of over 60% in size; note: potency is the fitted concentration of half-maximal effect
Outline: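 Wild-type DT40 cells (300/well) exposed to compounds for 40 hours at 37 C/5% CO2. Viability read by CellTiter-Glo luminescence after 30 min at room temperature.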

[3] = qHTS assay for identifying genotoxic compounds that show differential cytotoxicity against isogenic chicken DT40 cell lines with known DNA damage response pathways - Rev3 mutant cell line (AID 743014); note: nearly all actives have a fitted effect of over 55% in size; note: potency is the fitted concentration of half-maximal effect
[4] = qHTS assay for identifying genotoxic compounds that show differential cytotoxicity against isogenic chicken DT40 cell lines with known DNA damage response pathways - Rad54/Ku70 mutant cell line (AID 743015); note: nearly all actives have a fitted effect of over 60% in size; note: potency is the fitted concentration of half-maximal effect
[5] = qHTS assay to identify small molecule antagonists of the androgen receptor (AR) signaling pathway - cell viability counter screen (AID 743033; note: nearly all actives have a fitted effect of over 45% in size; note: potency is the fitted concentration of half-maximal effect)
[6] = target: Androgen receptor (Homo sapiens) (UniProt P10275); test: qHTS assay to identify small molecule agonists of the androgen receptor (AR) signaling pathway (AID 743036; active = well fitted activation curve with a large enough effect in the signal ratio in the repeat runs, with a control signal flat, not every such curve was filed as active; inconclusive = weak or mixed curves, or effect the other way; inactive = no such curve, though single readings can be large or run the other way; the % refers to the signal ratio)
Outline: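 Quantitative HTS of the Tox21 10K library in HEK293 cells bearing a stably integrated UAS-controlled beta-lactamase reporter. Compound exposure lasted 16 h at 37C. Reporter activity was detected by FRET substrate fluorescence after 2 h at room temperature.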

[7] = target: Androgen receptor (Homo sapiens) (UniProt P10275); test: qHTS assay to identify small molecule agonists of the androgen receptor (AR) signaling pathway using the MDA cell line (AID 743040; note: nearly all actives have a fitted effect of over 20% in size)
Outline: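 MDA-kb2 breast carcinoma cells carrying MMTV-luciferase (responsive to AR and GR), plated 5 h then treated 16 h with compounds at 37C, 0% CO2. Read-out was ONE-Glo luminescence after 30 min at room temperature.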

[8] = qHTS assay to identify small molecule antagonists of the androgen receptor (AR) signaling pathway using the MDA cell line - cell viability counter screen (AID 743041; note: nearly all actives have a fitted effect of over 45% in size; note: potency is the fitted concentration of half-maximal effect)
Outline: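 MDA-kb2 AR-luc cells (MMTV-luciferase, AR/GR responsive) treated with compounds plus R1881 agonist for 16 h at 37C. CellTiter-Fluor added at 15.5 h; fluorescence read after 30 min in the same wells.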

[9] = target: Androgen receptor (Homo sapiens) (UniProt P10275); test: qHTS assay to identify small molecule antagonists of the androgen receptor (AR) signaling pathway using the MDA cell line (AID 743042; note: nearly all actives have a fitted effect of over 55% in size)
Outline: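 MDA-kb2 breast carcinoma cells carrying MMTV-luciferase (AR/GR responsive) were co-treated with compounds and the agonist R1881 for 16 h at 37C. Inhibition read as ONE-Glo luminescence; CellTiter-Fluor fluorescence measured in parallel for cytotoxicity.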

[10] = qHTS assay to identify small molecule antagonists of the thyroid receptor (TR) signaling pathway - cell viability counter screen (AID 743064); note: nearly all actives have a fitted effect of over 50% in size; note: potency is the fitted concentration of half-maximal effect
Outline: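 Rat GH3 pituitary tumor cells stably expressing two TR response elements driving luciferase were plated, rested 4 h, then dosed with library compounds and T3 (1 nM final). After 23.5 h at 37 °C, CellTiter-Fluor was added for 30 min and fluorescence recorded.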

[11] = test system: thyroid hormone receptor (rat, GH3 cells); test: qHTS assay to identify small molecule agonists of the thyroid receptor (TR) signaling pathway (AID 743066; calls by dose curve)
[12] = target: Estrogen receptor (Homo sapiens) (UniProt P03372); test: qHTS assay to identify small molecule antagonists of the estrogen receptor alpha (ER-alpha) signaling pathway (AID 743069; active = well fitted curve in the direction sought with a large enough effect in the signal ratio in the repeat runs, not every such curve was filed as active; inconclusive = weak or mixed curves, or effect the other way; inactive = no such curve, though single readings can be large or run the other way; the % refers to the signal ratio; note: potency is the fitted concentration of half-maximal effect)
Outline: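 HEK293 ER-alpha-UAS-bla GripTite cells, held overnight in 2% charcoal-stripped FBS, 5,000 cells/well, preincubated 4 h, then compound plus 17beta-estradiol for 18 h at 37C. Beta-lactamase read by LiveBLAzer B/G FRET substrate, 2 h at room temperature.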

[13] = qHTS assay to identify small molecule antagonists of the estrogen receptor alpha (ER-alpha) signaling pathway - cell viability counter screen (AID 743074; calls by dose curve;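 note: HEK293 cells carrying ER-alpha-UAS-bla reporter stimulated with 17beta-estradiol; nearly all actives have a fitted effect of over 45% in size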)
[14] = target: Estrogen receptor (Homo sapiens) (UniProt P03372); test: qHTS assay to identify small molecule agonists of the estrogen receptor alpha (ER-alpha) signaling pathway (AID 743075; calls by dose curve)
[15] = target: Estrogen receptor (Homo sapiens) (UniProt P03372); test: qHTS assay to identify small molecule agonists of the estrogen receptor alpha (ER-alpha) signaling pathway using the BG1 cell line (AID 743079); note: nearly all actives have a fitted effect of over 20% in size; note: potency is the fitted concentration of half-maximal effect
[16] = qHTS assay to identify small molecule antagonists of the estrogen receptor alpha (ER-alpha) signaling pathway using the BG1 cell line (AID 743080; calls by dose curve;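 note: BG1 cells stimulated with 17beta-estradiol alongside compound; nearly all actives have a fitted effect of over 25% in size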; note: potency is the fitted concentration of half-maximal effect)
Outline: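 Quantitative HTS on the Tox21 10K library: BG1 cells with endogenous ER-alpha and ERE-luciferase reporter, 17beta-estradiol stimulation, 21.5 h compound exposure, luminescence endpoint with parallel fluorescence cytotoxicity counter-read.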

[17] = qHTS assay to identify small molecule antagonists of the estrogen receptor alpha (ER-alpha) signaling pathway using the BG1 cell line - cell viability counter screen (AID 743081);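 note: compound given together with 17beta-estradiol as the ER stimulus; nearly all actives have a fitted effect of over 45% in size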; note: potency is the fitted concentration of half-maximal effect
Aromatase (Homo sapiens) = Aromatase (Homo sapiens) (UniProt P11511); test: qHTS assay to identify aromatase inhibitors (AID 743083); note: nearly all actives have a fitted effect of over 55% in size; note: potency is the fitted concentration of half-maximal effect
[18] = qHTS assay to identify small molecule antagonists of the thyroid receptor (TR) signaling pathway (AID 743065)
Outline: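 GH3.TRE-Luc rat pituitary cells (two TREs driving luciferase) were dosed with compound, then stimulated with 1 nM T3 (final) for 23.5 h at 37 C. ONE-Glo luminescence was the read-out, with CellTiter-Fluor fluorescence as the cytotoxicity counter-screen.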

Sequence of Estrogen receptor (Homo sapiens) (P03372 whole entry, looked up): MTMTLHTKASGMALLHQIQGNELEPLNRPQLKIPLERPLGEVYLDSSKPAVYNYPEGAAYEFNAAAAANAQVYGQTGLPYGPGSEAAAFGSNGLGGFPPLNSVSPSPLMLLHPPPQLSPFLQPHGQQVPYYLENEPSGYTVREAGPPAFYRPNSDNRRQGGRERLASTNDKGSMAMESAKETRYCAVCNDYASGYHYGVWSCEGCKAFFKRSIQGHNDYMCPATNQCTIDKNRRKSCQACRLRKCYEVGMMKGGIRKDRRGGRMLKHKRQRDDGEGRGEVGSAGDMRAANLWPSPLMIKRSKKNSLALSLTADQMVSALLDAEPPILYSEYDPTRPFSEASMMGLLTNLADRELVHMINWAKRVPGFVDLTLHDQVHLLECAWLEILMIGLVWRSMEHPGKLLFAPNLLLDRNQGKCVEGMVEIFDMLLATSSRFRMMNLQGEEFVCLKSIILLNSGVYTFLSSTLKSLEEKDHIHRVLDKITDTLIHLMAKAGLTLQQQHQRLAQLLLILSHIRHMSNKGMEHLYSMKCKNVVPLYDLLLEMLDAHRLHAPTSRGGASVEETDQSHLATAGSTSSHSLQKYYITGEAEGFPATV
Sequence of Androgen receptor (Homo sapiens) (P10275 whole entry, looked up): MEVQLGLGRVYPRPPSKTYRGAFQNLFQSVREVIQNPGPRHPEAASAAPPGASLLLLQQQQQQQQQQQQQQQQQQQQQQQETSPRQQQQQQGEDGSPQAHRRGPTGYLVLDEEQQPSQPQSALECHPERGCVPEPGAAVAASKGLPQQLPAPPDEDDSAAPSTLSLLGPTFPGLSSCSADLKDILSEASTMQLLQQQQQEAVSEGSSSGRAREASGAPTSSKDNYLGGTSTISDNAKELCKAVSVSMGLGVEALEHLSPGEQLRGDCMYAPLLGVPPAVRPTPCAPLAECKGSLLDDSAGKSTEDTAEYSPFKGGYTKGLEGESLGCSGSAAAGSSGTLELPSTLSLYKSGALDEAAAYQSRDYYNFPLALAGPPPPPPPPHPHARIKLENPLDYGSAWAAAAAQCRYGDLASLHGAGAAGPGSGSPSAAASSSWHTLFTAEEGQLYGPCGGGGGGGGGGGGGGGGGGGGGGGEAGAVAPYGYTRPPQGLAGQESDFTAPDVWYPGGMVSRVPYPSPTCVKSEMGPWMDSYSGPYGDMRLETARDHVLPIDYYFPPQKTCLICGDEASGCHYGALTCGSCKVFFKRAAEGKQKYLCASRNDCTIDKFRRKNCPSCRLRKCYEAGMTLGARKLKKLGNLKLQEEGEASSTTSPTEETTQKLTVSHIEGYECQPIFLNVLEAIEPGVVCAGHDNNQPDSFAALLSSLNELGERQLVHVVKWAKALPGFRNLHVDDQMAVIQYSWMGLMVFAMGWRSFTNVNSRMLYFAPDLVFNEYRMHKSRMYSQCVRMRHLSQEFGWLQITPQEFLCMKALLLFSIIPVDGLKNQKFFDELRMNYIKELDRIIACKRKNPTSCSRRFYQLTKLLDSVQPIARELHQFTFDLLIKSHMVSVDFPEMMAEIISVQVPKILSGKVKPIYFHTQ
Sequence of Aromatase (Homo sapiens) (P11511 whole entry, looked up): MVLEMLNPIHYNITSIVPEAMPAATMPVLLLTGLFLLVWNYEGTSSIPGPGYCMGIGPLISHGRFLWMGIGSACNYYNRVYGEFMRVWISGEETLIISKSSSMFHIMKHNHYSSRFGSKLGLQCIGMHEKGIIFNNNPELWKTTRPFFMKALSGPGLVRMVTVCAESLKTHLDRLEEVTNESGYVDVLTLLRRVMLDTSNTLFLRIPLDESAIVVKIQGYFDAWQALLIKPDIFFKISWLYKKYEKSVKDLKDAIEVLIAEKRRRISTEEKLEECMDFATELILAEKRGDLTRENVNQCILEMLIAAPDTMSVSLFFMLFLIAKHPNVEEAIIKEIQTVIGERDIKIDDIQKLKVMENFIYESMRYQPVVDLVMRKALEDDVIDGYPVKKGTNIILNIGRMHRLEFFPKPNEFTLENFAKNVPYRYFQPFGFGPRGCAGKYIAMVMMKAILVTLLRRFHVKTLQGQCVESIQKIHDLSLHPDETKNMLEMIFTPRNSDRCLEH

Row | SMILES | Potency [1] | Potency [2] | Potency [3] | Potency [4] | Potency [5] | outcome [6] | Potency [7] | Potency [8] | Potency [9] | Potency [10] | Potency [11] | Potency [12] | Potency [13] | Potency [14] | Potency [15] | Potency [16] | Potency [17] | Potency (Aromatase (Homo sapiens)) | Potency [18]
1 | Cl/C=C\C[N+]12CN3CN(CN(C3)C1)C2 | inactive | 48.6 µM (active) | 30.6 µM (active) | 43.3 µM (active) | inactive | inactive | inactive | inactive | inactive | inactive | inactive | inactive | inactive | inactive | inactive | inactive | inactive | – | –
2 | CN(N=O)c1ccc([N+](=O)[O-])cc1 | inactive | inactive | inactive | inactive | inactive | – | – | inactive | – | inactive | inactive | inactive | inactive | inactive | inactive | inactive | inactive | inactive | –
3 | BrCCCCBr | inactive | inactive | inactive | inactive | inactive | – | – | inactive | – | – | inactive | inactive | inactive | inactive | inactive | inactive | inactive | inactive | inactive
4 | CN1C(=O)NC(=O)C(C)(C2=CCCCC2)C1=O (configuration not stated) | inactive | inactive | inactive | inactive | inactive | – | – | inactive | – | inactive | inactive | – | inactive | – | – | – | inactive | inactive | inactive
5 | O=C(NC(=O)c1c(F)cccc1F)Nc1ccc(OC(F)(F)C(F)OC(F)(F)F)c(Cl)c1 (configuration not stated) | inactive | 6.68 µM (active) | 4.22 µM (active) | 1.06 µM (active) | inactive | – | – | inactive | – | inactive | inactive | – | inactive | – | inactive | inactive | inactive | inactive | –
6 | CC(C)(C)c1cc([N+](=O)[O-])cc([N+](=O)[O-])c1O | 1.09 µM (active) | 19.3 µM (active) | 21.6 µM (active) | 19.3 µM (active) | 13.8 µM (active) | – | – | 24.3 µM (active) | – | 8.61 µM (active) | – | – | – | – | – | – | 21.6 µM (active) | 15.3 µM (active) | –
7 | C(=NC1CCCCC1)=NC1CCCCC1 | inactive | inactive and 15.4 µM (active) | inactive and 21.7 µM (active) | inactive and 3.06 µM (active) | inactive | – | – | inactive | – | inactive and 27.3 µM (active) | inactive | inactive and 3.89 µM [inconclusive] (active) | inactive | inactive | 13.8 µM (active) and inactive | 2.45 µM (active) and 2.43 µM (active) | – | inactive and 1.37 µM (active) | –
8 | C#CCOC(C(=O)OCCN(C)C)(c1ccccc1)c1ccccc1 | inactive | inactive | inactive | inactive | inactive | – | – | inactive | – | – | inactive | – | inactive | – | – | – | inactive | inactive | –
9 | C=CC(=O)OC(C)(C)C | inactive | inactive | inactive | inactive | inactive | – | – | inactive | – | inactive | – | – | inactive | – | – | – | inactive | inactive | –
10 | O=C(CBr)OCc1ccccc1 | inactive | inactive | inactive | inactive | inactive | – | – | inactive | – | inactive | – | inactive | inactive | – | – | inactive | inactive | inactive | –
11 | CCOP(O)OCC | inactive | inactive | inactive | inactive | inactive | – | – | inactive | – | inactive | inactive | – | – | – | – | – | inactive | inactive | –
12 | CC(O)(CS(=O)(=O)c1ccc(F)cc1)C(=O)Nc1ccc(C#N)c(C(F)(F)F)c1 (configuration not stated) | inactive | 26.6 µM (active) | 10.6 µM (active) and 28.3 µM (active) | 23.7 µM (active) and 28.3 µM (active) | inactive | – | – | inactive | – | inactive | inactive | – | inactive | inactive | inactive | 29.8 µM (active) | inactive | inactive | –
13 | Cc1ccc(N)cc1C | inactive | inactive | inactive | inactive | inactive | – | – | inactive | – | inactive | inactive | inactive | inactive | inactive | 49 µM (active) | inactive | inactive | inactive | –
14 | Cn1sc(Cl)cc1=O | inactive | inactive and 19.3 µM (active) | inactive and 21.7 µM (active) | inactive and 54.5 µM (active) | inactive | – | – | inactive | – | 68.6 µM (active) | inactive | inactive | inactive | inactive | inactive | inactive | inactive | inactive | –
15 | C=CC(=O)OCC(C)C | inactive | inactive | inactive | inactive | inactive | – | – | – | – | inactive | inactive | inactive | inactive | inactive | inactive | inactive | inactive | inactive | inactive
16 | CCC(COC(=O)c1cc(OC)c(OC)c(OC)c1)(c1ccccc1)N(C)C (configuration not stated) | inactive | 5.96 µM (active) | 3.35 µM (active) | 6.68 µM (active) | inactive | – | – | inactive | – | inactive | inactive | – | inactive | – | – | – | inactive | – | –
17 | CC(=O)C(C)(C)C | inactive | 45 µM (active) | 3.18 µM (active) | 4.01 µM (active) | inactive | – | – | inactive | – | inactive | inactive | inactive | inactive | inactive | inactive | inactive | inactive | inactive | –
18 | COC(=O)C(Br)CBr (configuration not stated) | inactive | inactive | inactive | inactive | inactive | – | – | inactive | – | inactive | – | inactive | inactive | inactive | inactive | inactive | inactive | inactive | inactive
19 | CCCCc1c(C)nc(NCC)nc1OS(=O)(=O)N(C)C | inactive | 15.4 µM (active) | 19.3 µM (active) | 15.4 µM (active) | inactive | – | – | inactive | – | – | inactive | inactive | inactive | inactive | – | – | – | inactive | –
